Of roughly 8,800 targets only a part is listed; those with a hit were picked by preference. About 0.5% of all pairs of compound and target were hits.
Legend:
Assay in all cases: log2 fold change, soluble protein after heating vs DMSO (PISA); higher = thermal stabilisation; K562 lysate, 10 uM; active = over 0.2 and 3.5 SD of the protein, either way, in both replicates (recomputed)
ibrutinib = compound: C=CC(=O)N1CCC[C@@H](n2nc(-c3ccc(Oc4ccccc4)cc3)c3c(N)ncnc32)C1 [ibrutinib]
Procedure, shortened: (§1)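 Dounce homogenisation of K562 pellets in PBS pH 7.4 with 1 mM MgCl2 produced a crude extract, used at 1 mg/mL protein. Exposure to 10 μM compound lasted 30 min, and aliquots were then heated for 3 min across 48°C-58°C, pooled and brought to 0.5% NP-40 at 4°C. The supernatant after 21,000xg for 90 min was quantified by TMTpro 16plex LC-MS/MS with channel sums equalised. Duplicate values are given as log-two fold change in thermal stability relative to solvent controls.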

[1] = compound: CC(=O)c1cnc2ccc(-c3cc(Cl)c(O)c(Cl)c3)nc2c1N[C@H]1CC[C@H](CN(C)C)CC1
Procedure, shortened: as §1

ralimetinib = compound: CC(C)(C)Cn1c(N)nc2ccc(-c3[nH]c(C(C)(C)C)nc3-c3ccc(F)cc3)nc21 [ralimetinib]
Procedure, shortened: as §1

[2] = compound: CC(C)(O)CC(=O)NCCn1ccc2ncnc(Nc3ccc(Oc4cccc(C(F)(F)F)c4)c(Cl)c3)c21
Procedure, shortened: as §1

[3] = compound: CC(C)C1=C2N=C(C=C(N2N=C1)NCC3=CC=CC=C3)NCCCCCCN
Procedure, shortened: as §1

[4] = compound: CC1=C(C(CC(=O)N1)C2=CC=C(C=C2)C(F)(F)F)C(=O)NC3=C(C=C4C(=C3)C=NN4)F
Procedure, shortened: as §1

[5] = compound: CC1=C(C2=C(C=C1)C(=O)C3=CC=CC=C3N2CCCN)C
Procedure, shortened: as §1

[6] = compound: CC1=C(C=C(C=C1)NC(=O)C2=CC(=CC=C2)N(C)C)NC(=O)C3=CC=C(C=C3)O
Procedure, shortened: as §1

[7] = compound: CC1=CC=C(C=C1)SC2=C3C=C(SC3=CN=C2)C(=O)N
Procedure, shortened: as §1

[8] = compound: CC1=C(C=C(C=C1)NC(=O)C2=CC(=CC=C2)C(C)(C)C#N)NC3=CC4=C(C=C3)N=CN(C4=O)C
Procedure, shortened: as §1

Measured: log2 fold change

DUSP22 isoform 2 (UniProt Q9NRW4)
inactive: ibrutinib -0.059 | [1] 0.043 | ralimetinib 0.007 | [2] 0.02 | [3] -0.092 | [4] 0.177 | [5] -0.046 | [6] 0.081 | [7] 0.007

FDFT1 (UniProt P37268)
inactive: ibrutinib -0.004 | [1] -0.014 | ralimetinib -0.014 | [2] 0.018 | [3] 0.013 | [4] -0.034 | [5] -0.028 | [8] -0.02 | [6] 0.017 | [7] 0.012

FHOD1 (UniProt Q9Y613)
inactive: ibrutinib 0.001 | [1] 0.03 | ralimetinib 0.041 | [2] -0.019 | [3] -0.002 | [4] -0.006 | [5] 0.006 | [8] 0.003 | [6] 0.025 | [7] -0.004

ENO1 isoform 2 (UniProt P06733)
inactive: ibrutinib -0.043 | [1] 0.008 | ralimetinib 0.02 | [2] -0.07 | [3] 0.028 | [4] -0.009 | [5] -0.013 | [8] 0.023 | [6] -0.002 | [7] -0.015

GAA (UniProt P10253)
inactive: ibrutinib 0.013 | [1] -0.011 | ralimetinib 0.054 | [2] -0.133 | [3] 0.009 | [4] 0.142 | [8] 0.028 | [6] 0.036 | [7] -0.084

G6PD isoform 2 (UniProt P11413)
inactive: ibrutinib -0.006 | [1] 0.001 | ralimetinib 0.023 | [2] 0.012 | [3] 0.018 | [4] -0.02 | [5] 0.045 | [8] -0.002 | [6] 0.024 | [7] 0.003

DUS3L (UniProt Q96G46)
UniProt Q96G46, sequence (Q96G46 whole entry, looked up): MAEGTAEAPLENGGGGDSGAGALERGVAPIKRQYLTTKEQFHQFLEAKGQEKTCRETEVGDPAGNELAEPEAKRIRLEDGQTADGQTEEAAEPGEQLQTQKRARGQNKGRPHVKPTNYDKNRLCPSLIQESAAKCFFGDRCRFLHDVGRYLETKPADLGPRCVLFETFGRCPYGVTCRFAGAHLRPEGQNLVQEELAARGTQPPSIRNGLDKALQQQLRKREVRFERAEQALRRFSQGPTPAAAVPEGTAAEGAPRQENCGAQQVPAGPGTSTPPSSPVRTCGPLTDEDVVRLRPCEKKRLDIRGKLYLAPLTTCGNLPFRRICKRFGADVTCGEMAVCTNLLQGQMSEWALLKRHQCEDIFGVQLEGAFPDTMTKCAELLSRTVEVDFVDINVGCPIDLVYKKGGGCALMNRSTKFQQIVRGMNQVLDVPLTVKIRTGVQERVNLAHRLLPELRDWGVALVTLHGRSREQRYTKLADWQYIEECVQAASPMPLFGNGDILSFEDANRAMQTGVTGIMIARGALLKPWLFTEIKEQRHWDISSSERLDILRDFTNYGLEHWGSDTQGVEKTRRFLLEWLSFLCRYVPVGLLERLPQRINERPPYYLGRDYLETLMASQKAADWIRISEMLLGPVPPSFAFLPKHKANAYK
inactive: ibrutinib 0.012 | [1] -0.003 | ralimetinib 0.023 | [2] -0.034 | [3] -0.007 | [4] 0.004 | [5] -0.007 | [8] 0.014 | [6] 0.001 | [7] -0.003

FNTB (UniProt P49356)
inactive: ibrutinib -0.018 | [1] 0.005 | ralimetinib 0.03 | [2] -0.013 | [3] -0.022 | [4] -0.036 | [5] -0.026 | [8] -0.011 | [6] 0.038 | [7] -0.013

GIGYF2 (UniProt Q6Y7W6)
UniProt Q6Y7W6, sequence (Q6Y7W6 whole entry, looked up): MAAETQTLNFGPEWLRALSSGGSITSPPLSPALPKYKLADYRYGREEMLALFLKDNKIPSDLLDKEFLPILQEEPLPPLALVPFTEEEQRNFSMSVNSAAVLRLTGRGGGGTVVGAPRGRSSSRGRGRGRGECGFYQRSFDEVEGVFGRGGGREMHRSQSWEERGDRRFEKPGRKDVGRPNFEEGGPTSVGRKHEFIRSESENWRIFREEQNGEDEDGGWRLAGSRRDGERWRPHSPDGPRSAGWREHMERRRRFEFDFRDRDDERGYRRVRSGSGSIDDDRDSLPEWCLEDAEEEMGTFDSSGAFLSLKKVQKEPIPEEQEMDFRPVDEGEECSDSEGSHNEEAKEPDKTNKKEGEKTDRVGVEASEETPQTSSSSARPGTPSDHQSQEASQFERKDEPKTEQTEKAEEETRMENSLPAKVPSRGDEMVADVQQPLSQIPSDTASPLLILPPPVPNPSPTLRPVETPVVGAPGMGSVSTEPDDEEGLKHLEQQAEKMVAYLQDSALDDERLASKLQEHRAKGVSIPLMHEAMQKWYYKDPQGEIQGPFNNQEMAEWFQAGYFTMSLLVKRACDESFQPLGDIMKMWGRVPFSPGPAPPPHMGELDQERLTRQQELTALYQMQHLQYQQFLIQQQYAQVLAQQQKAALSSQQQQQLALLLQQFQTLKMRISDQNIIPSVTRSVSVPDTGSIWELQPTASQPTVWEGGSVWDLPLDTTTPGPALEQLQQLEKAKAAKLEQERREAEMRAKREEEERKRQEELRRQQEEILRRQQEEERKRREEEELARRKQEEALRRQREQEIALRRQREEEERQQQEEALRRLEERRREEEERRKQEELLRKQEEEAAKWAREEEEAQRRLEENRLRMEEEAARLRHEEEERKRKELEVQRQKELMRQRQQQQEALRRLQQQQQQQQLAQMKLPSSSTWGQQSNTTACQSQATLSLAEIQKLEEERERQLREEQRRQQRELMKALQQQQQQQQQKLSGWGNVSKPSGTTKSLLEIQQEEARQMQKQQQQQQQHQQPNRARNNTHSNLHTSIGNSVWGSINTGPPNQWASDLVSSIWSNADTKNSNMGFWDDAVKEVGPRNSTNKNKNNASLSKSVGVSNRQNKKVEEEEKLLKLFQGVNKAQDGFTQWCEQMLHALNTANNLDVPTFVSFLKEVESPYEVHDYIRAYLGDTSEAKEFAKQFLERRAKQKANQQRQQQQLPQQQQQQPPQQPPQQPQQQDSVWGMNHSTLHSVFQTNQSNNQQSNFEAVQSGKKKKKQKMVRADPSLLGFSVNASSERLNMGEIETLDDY
inactive: ibrutinib -0.01 | [1] 0.004 | ralimetinib 0.014 | [2] -0.016 | [3] 0.029 | [4] -0.015 | [5] 0.01 | [8] 0.007 | [6] -0.006 | [7] 0.023

FASTKD2 (UniProt Q9NYY8)
inactive: ibrutinib -0.008 | [1] -0.006 | ralimetinib -0.004 | [2] -0.039 | [3] -0.013 | [4] 0.003 | [5] -0.007 | [8] 0.034 | [6] -0.001 | [7] 0.024

EIF2AK1 (UniProt Q9BQI3)
inactive: ibrutinib 0.007 | [1] -0.151 | ralimetinib 0.028 | [2] 0.034 | [3] -0.017 | [4] -0.001 | [5] -0.007 | [8] 0.044 | [6] 0.018 | [7] -0.072

FIGNL1 (UniProt Q6PIW4)
inactive: ibrutinib 0 | [1] 0.063 | ralimetinib 0.04 | [2] 0.022 | [3] -0.006 | [4] -0.067 | [5] 0.008 | [8] -0.002 | [6] 0.02 | [7] 0.037

GBA2 (UniProt Q9HCG7)
UniProt Q9HCG7, sequence (Q9HCG7 whole entry, looked up): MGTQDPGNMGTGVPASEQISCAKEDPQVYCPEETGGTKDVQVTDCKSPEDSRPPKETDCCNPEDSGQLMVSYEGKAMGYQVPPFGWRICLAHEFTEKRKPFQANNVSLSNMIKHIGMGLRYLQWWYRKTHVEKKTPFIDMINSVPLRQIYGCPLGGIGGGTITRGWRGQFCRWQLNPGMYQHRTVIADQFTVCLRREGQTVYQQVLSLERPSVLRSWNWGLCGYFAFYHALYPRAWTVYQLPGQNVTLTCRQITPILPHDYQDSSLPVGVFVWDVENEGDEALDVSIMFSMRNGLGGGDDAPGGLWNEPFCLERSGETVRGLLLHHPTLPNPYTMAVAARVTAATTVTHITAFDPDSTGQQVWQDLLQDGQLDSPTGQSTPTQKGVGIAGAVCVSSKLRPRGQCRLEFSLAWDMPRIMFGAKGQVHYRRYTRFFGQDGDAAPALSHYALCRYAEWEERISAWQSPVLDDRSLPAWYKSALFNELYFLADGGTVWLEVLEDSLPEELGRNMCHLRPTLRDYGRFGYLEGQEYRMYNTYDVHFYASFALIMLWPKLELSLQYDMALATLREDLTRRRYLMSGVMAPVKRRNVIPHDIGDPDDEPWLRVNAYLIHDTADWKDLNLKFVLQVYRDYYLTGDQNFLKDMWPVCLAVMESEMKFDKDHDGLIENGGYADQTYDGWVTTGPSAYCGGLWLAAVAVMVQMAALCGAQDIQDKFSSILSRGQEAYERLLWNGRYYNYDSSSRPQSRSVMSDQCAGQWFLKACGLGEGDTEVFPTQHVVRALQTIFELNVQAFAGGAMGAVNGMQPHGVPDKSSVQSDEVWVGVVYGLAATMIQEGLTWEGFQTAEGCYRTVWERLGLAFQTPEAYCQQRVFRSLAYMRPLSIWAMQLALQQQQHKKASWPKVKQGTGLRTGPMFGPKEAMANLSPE
inactive: ibrutinib -0.071 | [1] -0.046 | ralimetinib 0.082 | [2] -0.097 | [3] 0.042 | [4] -0.037 | [5] 0.077 | [8] 0.004 | [6] 0.08 | [7] 0.021

FUBP3 (UniProt Q96I24)
inactive: ibrutinib 0.024 | [1] 0.002 | ralimetinib 0.021 | [2] -0.051 | [3] 0.014 | [4] -0.018 | [5] 0.072 | [8] -0.149 | [6] -0.003 | [7] -0.018

EED, A0A5F9ZI63
inactive: ibrutinib -0.026 | [1] -0.018 | ralimetinib 0.008 | [2] -0.039 | [3] -0.004 | [4] 0.036 | [5] -0.003 | [8] -0.016 | [6] 0.042 | [7] -0.008

EIF2B5 (UniProt Q13144)
inactive: ibrutinib 0 | [1] 0.008 | ralimetinib 0.027 | [2] -0.018 | [3] 0.008 | [4] -0.019 | [5] 0.012 | [8] -0.031 | [6] 0.008 | [7] 0.02

EPS8L2 (UniProt Q9H6S3)
UniProt Q9H6S3, sequence (Q9H6S3 whole entry, looked up): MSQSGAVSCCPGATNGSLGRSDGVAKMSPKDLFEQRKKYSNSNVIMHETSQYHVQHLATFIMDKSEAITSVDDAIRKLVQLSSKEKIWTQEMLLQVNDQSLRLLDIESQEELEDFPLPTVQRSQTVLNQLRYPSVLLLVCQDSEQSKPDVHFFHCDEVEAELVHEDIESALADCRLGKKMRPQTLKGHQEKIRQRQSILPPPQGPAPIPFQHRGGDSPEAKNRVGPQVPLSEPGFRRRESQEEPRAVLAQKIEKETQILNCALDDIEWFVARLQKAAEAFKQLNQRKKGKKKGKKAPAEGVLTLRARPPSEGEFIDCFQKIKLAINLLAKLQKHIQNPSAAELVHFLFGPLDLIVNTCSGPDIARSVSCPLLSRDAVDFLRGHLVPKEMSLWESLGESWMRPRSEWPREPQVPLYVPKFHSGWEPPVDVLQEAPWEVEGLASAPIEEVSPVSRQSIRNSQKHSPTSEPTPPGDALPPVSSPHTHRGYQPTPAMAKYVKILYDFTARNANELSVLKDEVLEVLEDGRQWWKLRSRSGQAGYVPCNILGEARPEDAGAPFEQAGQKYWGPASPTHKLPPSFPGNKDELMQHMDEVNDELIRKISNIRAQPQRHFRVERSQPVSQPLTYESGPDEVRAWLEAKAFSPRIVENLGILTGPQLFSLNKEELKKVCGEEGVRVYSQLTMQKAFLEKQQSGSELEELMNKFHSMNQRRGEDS
inactive: ibrutinib -0.041 | [1] -0.026 | ralimetinib -0.028 | [2] -0.021 | [3] 0.002 | [4] 0.031 | [5] -0.002 | [8] -0.054 | [6] -0.084 | [7] 0.015

DYRK1A (UniProt Q13627)
active: [1] 0.264
inactive: ibrutinib -0.019 | ralimetinib -0.003 | [2] 0.011 | [3] 0.01 | [4] 0.007 | [5] 0.005 | [8] -0.007 | [6] -0.024 | [7] 0.034

FPGT (UniProt O14772)
UniProt O14772, sequence (O14772 whole entry, looked up): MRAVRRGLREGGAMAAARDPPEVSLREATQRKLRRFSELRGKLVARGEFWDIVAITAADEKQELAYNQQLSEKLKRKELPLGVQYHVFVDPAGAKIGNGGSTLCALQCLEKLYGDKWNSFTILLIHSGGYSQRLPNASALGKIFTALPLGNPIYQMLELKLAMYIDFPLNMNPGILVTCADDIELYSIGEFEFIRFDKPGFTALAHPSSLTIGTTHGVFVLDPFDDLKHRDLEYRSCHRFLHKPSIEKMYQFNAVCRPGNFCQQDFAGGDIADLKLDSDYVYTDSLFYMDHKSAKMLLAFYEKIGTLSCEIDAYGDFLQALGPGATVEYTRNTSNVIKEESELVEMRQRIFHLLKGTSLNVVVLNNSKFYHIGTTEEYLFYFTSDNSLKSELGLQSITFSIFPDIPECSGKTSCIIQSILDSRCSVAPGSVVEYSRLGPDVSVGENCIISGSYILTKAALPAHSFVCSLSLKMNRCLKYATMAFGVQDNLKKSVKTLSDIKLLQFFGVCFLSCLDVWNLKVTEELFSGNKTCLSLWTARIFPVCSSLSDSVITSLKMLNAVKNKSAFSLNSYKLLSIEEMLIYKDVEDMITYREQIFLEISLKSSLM
inactive: ibrutinib -0.016 | [1] -0.033 | ralimetinib 0.005 | [2] 0.011 | [3] 0.014 | [4] 0.009 | [5] 0.029 | [8] 0.02 | [6] 0.003 | [7] -0.033

ERAL1 (UniProt O75616)
inactive: ibrutinib 0.052 | [1] -0.042 | ralimetinib 0.03 | [2] 0.011 | [3] -0.007 | [4] 0.047 | [5] 0.03 | [8] 0.014 | [6] 0.045 | [7] 0.018

EPHX2 (UniProt P34913)
inactive: ibrutinib 0.051 | [1] -0.002 | ralimetinib -0.001 | [2] -0.02 | [3] 0.099 | [4] 0.004 | [5] -0.006 | [8] 0.11 | [6] 0.06 | [7] 0.051

GDPD1 (UniProt Q8N9F7)
UniProt Q8N9F7, sequence (Q8N9F7 whole entry, looked up): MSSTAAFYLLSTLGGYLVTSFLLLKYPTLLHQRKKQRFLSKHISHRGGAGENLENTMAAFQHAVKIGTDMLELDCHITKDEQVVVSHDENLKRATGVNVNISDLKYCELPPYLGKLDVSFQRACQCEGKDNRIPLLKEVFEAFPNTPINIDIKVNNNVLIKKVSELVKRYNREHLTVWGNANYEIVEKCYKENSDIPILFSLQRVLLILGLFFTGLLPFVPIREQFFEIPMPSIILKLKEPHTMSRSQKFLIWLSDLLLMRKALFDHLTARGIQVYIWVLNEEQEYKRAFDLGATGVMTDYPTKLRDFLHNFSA
inactive: ibrutinib 0.039 | [1] -0.058 | ralimetinib 0.06 | [2] -0.137 | [3] 0.047 | [4] -0.032 | [5] -0.001 | [8] 0.055 | [6] 0.024 | [7] -0.063

FTL (UniProt P02792)
UniProt P02792, sequence (P02792 whole entry, looked up): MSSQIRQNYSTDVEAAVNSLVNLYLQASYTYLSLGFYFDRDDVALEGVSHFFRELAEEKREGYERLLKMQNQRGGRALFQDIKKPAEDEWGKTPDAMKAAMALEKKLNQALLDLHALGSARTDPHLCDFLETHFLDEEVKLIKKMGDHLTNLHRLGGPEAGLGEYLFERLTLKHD
inactive: ibrutinib -0.026 | [1] -0.025 | ralimetinib -0.146 | [2] -0.257 | [3] 0.023 | [4] 0.027 | [5] 0.041 | [8] 0.023 | [6] 0.033 | [7] 0.053

GALK1 isoform 2 (UniProt P51570)
inactive: ibrutinib 0.002 | [1] 0.032 | ralimetinib -0.013 | [2] -0.001 | [3] -0.006 | [4] -0.021 | [5] -0.026 | [8] 0.002 | [6] -0.001 | [7] 0.04

EXTL2 (UniProt Q9UBQ6)
UniProt Q9UBQ6, sequence (Q9UBQ6 whole entry, looked up): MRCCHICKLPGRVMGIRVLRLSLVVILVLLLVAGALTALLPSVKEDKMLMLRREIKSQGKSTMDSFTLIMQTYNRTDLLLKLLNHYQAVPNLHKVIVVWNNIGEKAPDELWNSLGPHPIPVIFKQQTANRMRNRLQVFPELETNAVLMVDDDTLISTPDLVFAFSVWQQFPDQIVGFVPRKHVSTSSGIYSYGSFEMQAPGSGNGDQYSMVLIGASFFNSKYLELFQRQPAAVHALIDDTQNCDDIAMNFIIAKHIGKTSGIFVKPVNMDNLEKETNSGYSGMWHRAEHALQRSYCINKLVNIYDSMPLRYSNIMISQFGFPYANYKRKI
inactive: ibrutinib 0.217 | [1] -0.056 | ralimetinib -0.015 | [2] 0 | [3] -0.077 | [4] 0.021 | [5] -0.146 | [8] 0.014 | [6] -0.04 | [7] -0.071
